# Bioassay records deposited in PubChem by several laboratories.
# PolyA inh: polyadenylation inhibitors in yeast reporter cells, primary screen, luminescence, S. cerevisiae; AID 1875, 2009; 300,000 compounds, 0.02% hits; S. cerevisiae SKY197-pL101 polyadenylation reporter, beta-gal luminescence; efflux-impaired pdr1/pdr3 knockout yeast; score 100 = 6 SD above DMSO; activity score, % at 12 µM;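 active = lowest replicate activity score at least 50, where 100 means six control SD above control mean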;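 also: yeast exposed to compound for 9 h at 30 °C; higher score means more reporter readthrough which indicates perturbed polyadenylation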
# GASC-1 inh: inhibitors of GASC-1 histone demethylase, primary screen, biochemical, fluorescence, DELFIA europium; Lysine-specific demethylase 4C (Homo sapiens), Q9H3R0; GST-JMJD2C(1-420) H3K9me3 demethylation; inhibition, % at 2.35 µM; 330,000 compounds, 0.069% hits;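 active = more than half of a compound's replicate wells show inhibition beyond 50%, single wells judged on their own value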;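 also: signal counts dimethyl H3K9 product captured on neutravidin plate; 0% = median of DMSO wells and 100% = 0.3 times that DMSO median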
# VLA-4 inh: inhibition in human VLA-4 binding assay, primary screen, VLA-4 allosteric modulator project, MLPCN library, flow cytometry, VLA-4 expressing cells. Integrin alpha-4 (Homo sapiens), P13612. ligand binding flow cytometry. inhibition, % (about 7 µM as worked out from the volumes in the protocol). AID 2557, 2010. 330,000 compounds, 0.2% hits; in the data active = inhibition above about 50%
# ABCB6 inh 2: ABCB6 transporter inhibitors, primary screen, K562-ABCB6 cells, flow cytometry, MLPCN library. fluorescence ratio to DMSO, % at 10 µM. 360,000 compounds, 0.19% hits. K562-ABCB6 porphyrin accumulation, 1 h; hits give low values;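 active = fluorescence ratio to DMSO below 75%, the collection mean minus 3 SD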;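 also: signal is porphyrin accumulated inside mitochondria; 100% equals median channel fluorescence of DMSO control wells; lower ratio means ABCB6 inhibition with less porphyrin fluorescence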
# Target sequence (Q9NP58 whole entry, looked up): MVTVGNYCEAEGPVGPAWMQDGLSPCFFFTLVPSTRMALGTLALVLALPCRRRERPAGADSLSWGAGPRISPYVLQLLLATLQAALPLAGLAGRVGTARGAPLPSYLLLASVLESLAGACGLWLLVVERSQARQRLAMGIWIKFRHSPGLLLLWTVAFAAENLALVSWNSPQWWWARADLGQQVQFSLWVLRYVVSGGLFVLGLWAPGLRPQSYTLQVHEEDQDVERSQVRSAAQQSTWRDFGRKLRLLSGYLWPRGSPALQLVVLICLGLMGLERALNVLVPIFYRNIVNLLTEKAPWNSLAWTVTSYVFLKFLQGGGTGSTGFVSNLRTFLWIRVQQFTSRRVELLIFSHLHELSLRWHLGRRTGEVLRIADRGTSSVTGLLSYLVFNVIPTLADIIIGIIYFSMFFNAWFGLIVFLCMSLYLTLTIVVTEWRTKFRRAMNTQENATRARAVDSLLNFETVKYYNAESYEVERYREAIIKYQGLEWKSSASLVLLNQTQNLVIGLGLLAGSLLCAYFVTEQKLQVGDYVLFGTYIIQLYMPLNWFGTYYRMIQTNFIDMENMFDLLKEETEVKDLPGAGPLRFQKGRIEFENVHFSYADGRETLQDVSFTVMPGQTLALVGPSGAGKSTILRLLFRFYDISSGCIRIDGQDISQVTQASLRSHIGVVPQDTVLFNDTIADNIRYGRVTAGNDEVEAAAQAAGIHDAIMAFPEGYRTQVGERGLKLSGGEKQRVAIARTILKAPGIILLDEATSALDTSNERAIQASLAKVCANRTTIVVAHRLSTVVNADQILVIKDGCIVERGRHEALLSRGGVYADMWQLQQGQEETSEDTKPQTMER
# ABCB6 blocker 1: ABCB6 transporter inhibitors, confirmation, K562-ABCB6 cells, flow cytometry, cherry pick 1. shares compounds with ABCB6 inh 2. K562-ABCB6 porphyrin accumulation, 1 h; hits give low values. AID 602430, 2012. ratio response (% of DMSO), % at 10 µM. 700 tested, under 10 active;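 active = repeat-averaged ratio response below 75% of DMSO, the collection mean minus 3 SD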;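 also: median porphyrin fluorescence at 575 nm with 488 nm excitation from mitochondria; lower ratio means less porphyrin signal so ABCB6 inhibition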
# Active calls of the source: *; i = inactive; . = no result given. A selection: hits, their analogues and other compounds. The true share with any hit is near 0.44%.
SMILES,PolyA inh,GASC-1 inh,VLA-4 inh,ABCB6 inh 2,ABCB6 blocker 1
CSCCC(NC(N)=O)C(=O)N(C)CC(=O)Nc1cc(C)ccc1C (stereo not drawn),-2,3,-34,69*,100
O=C(COc1ccccc1F)NC1CCN(Cc2ccccc2)CC1,-2,0,4,94,.
CCCOc1ccc(C(CC(=O)O)NC(=O)c2ccc3c(c2)OCO3)cc1 (stereo not drawn),-4,-2,-1,57*,101
CNc1c(NS(=O)(=O)c2cc(OC)ccc2OC)c(=O)oc2ccccc12,-10,-9,1,90,.
O=C(O)CCCC(=O)N1CC(=O)Nc2ccccc21,19,14,4,102,.
COc1ccc(N(C(=O)C(C)C)S(=O)(=O)c2ccc(Cl)cc2)cc1,2,17,2,48*,98
CCOc1ccc(S(=O)(=O)N2CCN(C(=O)c3cc(S(=O)(=O)N4CCOCC4)ccc3C)CC2)cc1,.,.,.,68*,103
COC(=O)c1cc(C)nc(Sc2ccccc2N)n1,-2,2,-1,.,.
COc1ccc(-n2c(Cc3cc(=O)[nH]c(=O)[nH]3)nnc2SCC(=O)N2CCCC2)cc1,3,-3,-6,103,.
CCN1CCN(C(=O)c2ccc3c(=O)n(Cc4ccccc4OC)c(=S)[nH]c3c2)CC1,12,-3,-9,69*,102
CC(C)(C)c1cc(NC(=O)c2c(F)cccc2Cl)n(-c2ccccc2)n1,-6,-5,-7,98,.
COc1ccc(CNC(=O)c2ccc(CS(=O)c3ccccc3)o2)cc1 (stereo not drawn),17,-6,0,97,.
Cn1c(=O)c2ncn(CC(=O)NCCOCc3ccccc3Cl)c2n(C)c1=O,5,-5,-18,66*,100
CN(C(=O)n1cnc2ccccc21)c1ccccc1,-3,-2,32,100,.
COc1cc(Nc2nc3ccccc3n3nnnc23)cc(OC)c1OC,-21,1,-72,107,.
CC(Sc1nnc(-c2ccncc2)n1C)C(=O)Nc1ccc(N2CCOCC2)cc1 (stereo not drawn),.,0,1,69*,100
CN(C(=O)COC(=O)c1cccc(F)c1)c1ccccc1,9,-162,30,98,.
CCCCOC(=O)c1ccc(O)cc1,21,6,-29,101,.
CCn1cc([N+](=O)[O-])c(C(=O)Nc2ccn(Cc3ccccc3F)n2)n1,-22,5,0,71*,103
CC(/C=C/C=C/c1ccccc1)=N/NC(=O)C(O)c1ccccc1 (stereo not drawn),5,-3,5,96,.
CCCC(=O)O[C@@H]1C[C@@H](C)N(C(=O)c2ccccc2)c2ccc(C)cc21,0,-1,9,72*,100
Cc1cccc(NC(=O)c2cc(NC(=O)CCCC(=O)O)ccc2Cl)n1,10,3,4,53*,102
COc1ccccc1Cn1nnc2c(=O)[nH]c(C3CCN(C(=O)c4ccc(C)cc4)CC3)nc21,3,1,3,112,100
Cc1ccc(C(=O)NNC(=O)c2ccc3ccccc3c2O)cc1,5,31,2,98,.
CC(C)c1ccc(OCC(=O)Nc2ccc(OC(F)(F)F)cc2)cc1,16,7,17,63*,99
SMILES,PolyA inh,GASC-1 inh,VLA-4 inh,ABCB6 inh 2,ABCB6 blocker 1
Cc1cc(O)c(C(C)C)cc1NC(=O)Cn1nc(C)c2ccccc2c1=O,14,6,-1,74*,101
CC(C)c1ccc(-c2cc(C(=O)N3N=C(C(F)F)CC3(O)C(F)F)c3ccccc3n2)cc1 (stereo not drawn),2,-9,-4,92,.
O=C(CCCn1cnc([N+](=O)[O-])n1)Nc1cccc(Cl)c1Cl,8,-12,14,72*,104
O=c1oc2ccccc2c(NC2CCCCC2)c1NS(=O)(=O)c1ccc(F)cc1,15,14,13,97,.
CN(C(=O)COC(=O)c1ccc2c(c1)OCO2)C1CCCCC1,.,-3,14,102,.
Cc1c(Cl)cccc1NC(=O)CCCn1cnc([N+](=O)[O-])n1,1,-29,.,101,.
COC(=O)c1ccccc1-c1ccc(/C=N/NC(N)=O)o1,9,10,-6,90,.
COC(=O)c1c(NC(NC(=O)C(C)C)C(Cl)(Cl)Cl)sc2c1CCCC2 (stereo not drawn),-8,-1,15,101,.
CCOC(=O)CNC(=O)CCc1nnc2ccc(N3CCC(C)CC3)nn12,-15,-2,26,98,99
CC(C)(C)NC(=O)c1cccc(NC(=O)c2cccc(O)c2)c1,-7,6,-5,63*,101
COc1ccc(-c2c(-c3cc(OC)cc(OC)c3)sc3ccc(OC)cc23)cc1,.,-7,-4,95,.
OC(c1ccc(F)cc1)c1nc(/C=C/c2ccccc2)cs1 (stereo not drawn),.,.,.,61*,98
COc1cccc(N2CCN(C(=O)CC(C)(C)CC3=NS(=O)(=O)c4ccccc4N3)CC2)c1,9,3,-7,14*,100
CCOc1ccc(N2C(=O)Cc3ccccc3C2=O)cc1,10,11,5,73*,102
CCOc1cc(C(=O)N2CCN(C/C=C/c3ccccc3)CC2)cc(OCC)c1OCC,13,-2,8,67*,100
COc1ccc(-n2c(C)c([N+](=O)[O-])c3ccc(O)c(CN(C)C)c32)cc1,0,0,22,103,.
Cc1cc(NC(=O)c2c(F)cccc2F)n(-c2nc3ccccc3[nH]2)n1,-19,1,-1,71*,95
CCOC(=O)C(NC(=O)Nc1ccc(F)cc1)(OCC)C(F)(F)F (stereo not drawn),13,3,15,88,.
Cc1ccc(S(=O)(=O)N2C[C@H]3[C@H]4C(=O)N(C)C(=O)[C@H]4CC(=O)[C@H]3[C@@H]2c2ccccc2F)cc1,.,.,.,97,.
CC(=O)N1C(=O)C2(C(C#N)=C(N)Oc3c2c(C)nn3-c2ccccc2)c2ccccc21 (stereo not drawn),17,-2,-5,44*,101
Cc1cccc(N2CCN(c3cccc(C)c3)C2c2cccnc2)c1,-10,6,-7,96,.
COCCNC(=O)/C(C#N)=C/C(C)=C/c1ccccc1,13,4,10,98,.
Cc1ccc(-c2cc(C(F)(F)F)c(C#N)c(SCCC#N)n2)o1,-10,1,-23,71*,103
COc1ccccc1C1C(C#N)=C(N)N(N(C)C)C2=C1C(=O)CC(C)(C)C2 (stereo not drawn),-1,86,5,51*,96
COc1ccc(NC(=O)c2cc(CN3C(=O)c4ccccc4C3=O)ccc2OC)cn1,-18,0,6,70*,102
